Data reported in the supplement of paper PMC9492666.
Counter-ions that a name gives are not always drawn.

Each compound was assayed on MDA-MB-231 (assay: relative cell viability, compound alone, vs DMSO (fraction of DMSO control); higher = less growth inhibition). Conditions: 72 h.
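Also: viability read out with the CCK-8 kit in 96-well plates, screening a set of 303 compounds acting on lipid metabolism targets.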

Structure (SMILES)	relative cell viability
CCCCCCCCCCOc1ccc(C(=O)Nc2cc(C(=O)NCCCC)ccc2SC)cc1	1.06
CC[C@H](C)C(=O)O[C@H]1C[C@@H](C)C=C2C=C[C@H](C)[C@H](CC[C@@H]3C[C@@H](O)CC(=O)O3)[C@H]21 [Lovastatin]	0.657
Cc1ccc(/C=C2\SC(=S)N(CCCCCC(=O)Nc3ccc(C(=O)O)c(O)c3)C2=O)cc1	0.914
Cc1cc(C)c(S(=O)(=O)Nc2cccc(C(F)(F)F)c2)c(C)c1	1.18
CCC(C)(Oc1ccc(C2(c3ccc(OC(C)(CC)C(=O)O)cc3)CCCCC2)cc1)C(=O)O (stereo not given) [Clinofibrate]	0.846
C[C@H](CCOc1cccc(CC(=O)O)c1)N(Cc1cccc(C(F)(F)F)c1Cl)CC(c1ccccc1)c1ccccc1	0.841
CSc1ccc(C(=O)/C=C/c2cc(C)c(OC(C)(C)C(=O)O)c(C)c2)cc1 [Elafibranor]	1.06
CN(C)CCOC(=O)COc1ccc(Cl)cc1 [Meclofenoxate hydrochloride]	0.933
Cc1c(C(=O)NN2CCOCC2)nn(-c2ccc(Cl)cc2Cl)c1-c1ccc(I)cc1	0.817
O=C(c1c2ccccc2cc2ccccc12)N1CCC(N2CCC[C@@H](C(=O)N3CCOCC3)C2)CC1	0.836
COc1cc(N2CCN(C)CC2)ccc1Nc1ncc2c(n1)N(C)c1ccccc1C(=O)N2	0.655
Cc1ccc(C)c(OCCCC(C)(C)C(=O)O)c1 [Gemfibrozil]	0.783
c1cc(-c2cnn3cc(-c4ccc(OCCN5CCCCC5)cc4)cnc23)ccn1 [Dorsomorphin dihydrochloride]	0.301
CC(C)(C)c1ccc(-c2nc3ccccc3[nH]2)cc1	0.612
O=C(OC(C(F)(F)F)C(F)(F)F)N1CCN(Cc2ccc(C(F)(F)F)cc2N2CCCC2)CC1	1.01
CC(C)c1nc(N(C)S(C)(=O)=O)nc(-c2ccc(F)cc2)c1/C=C/[C@@H](O)C[C@@H](O)CC(=O)O [Rosuvastatin]	0.871
COc1ccc(C(=O)/C=C/c2ccccc2)cc1 [4'-Methoxychalcone]	0.889
CC(C)(Oc1ccc(Cl)cc1)C(=O)O [Clofibric acid]	0.825

Structure (SMILES)	relative cell viability
O=C(O)C(O)Cc1ccc(O)c(O)c1 (stereo not given) [Sodium Danshensu]	0.818
O=C(Nc1ccc(C(O)(C(F)(F)F)C(F)(F)F)cc1)c1ccc(C(F)(F)F)cc1	0.631
CC(C)(Oc1ccc(C(=O)c2ccc(Cl)cc2)cc1)C(=O)O [Fenofibric acid]	0.842
O=C1c2cc(CO)cc(O)c2C(=O)c2c(O[C@@H]3O[C@H](CO)[C@@H](O)[C@H](O)[C@H]3O)cccc21 [Aloe-emodin-8-O-beta-D-glucopyranoside]	0.783
C[C@H](CCCC(C)(C)O)[C@H]1CC[C@H]2[C@@H]3CC=C4C[C@@H](O)CC[C@]4(C)[C@H]3CC[C@]12C [25-Hydroxycholesterol]	0.89
CC(C)(Oc1ccc(CCNC(=O)c2ccc(Cl)cc2)cc1)C(=O)O [Bezafibrate]	0.823
CCCCCCCCCCCC1=C(O)C(=O)C=C(O)C1=O [Embelin]	0.983
O=C(Nc1ccccc1)N1CCN(c2nc(-c3ccccc3)ns2)CC1	0.821
CCc1ccc(N(CC(C)C)S(=O)(=O)c2ccc(OCC3CCOCC3)c(CO)c2)cc1	0.939
O=C(NN1CCCCC1)c1nn(-c2ccc(Cl)cc2Cl)c(-c2ccc(C#Cc3ccc(C(F)(F)F)cc3)s2)c1CNS(=O)(=O)N1CCCC1	0.893
Nc1ncnc2c1ncn2[C@@H]1O[C@H](COP(=O)(O)O)[C@@H](O)[C@H]1O [Adenosine 5'-monophosphate]	0.81
COc1ccc2c(c1)c(CC(=O)O)c(C)n2C(=O)c1ccc(Cl)cc1 [Indometacin]	0.842
Cc1ccc(Oc2nc3cc(-c4ccc(-c5ccccc5)cc4)c(Cl)cc3[nH]2)cc1C(=O)O	0.92
COc1cccc(CNc2ccc(S(=O)(=O)Nc3nc4ccccc4s3)cc2)c1O	0.975
C[N+](C)(C)CC(O)CC(=O)[O-] (stereo not drawn) [L(-)-Carnitine]	0.876
Nc1ncnc2c1ncn2C1OC(COP(=O)(O)O)C(O)C1O (stereo not given) [Adenosine 5'-monophosphate monohydrate]	1.03
O=C(O)c1cc(F)c2nc(N3[C@@H]4CC[C@H]3C[C@@H](OCc3c(-c5ccccc5OC(F)(F)F)noc3C3CC3)C4)sc2c1 [Tropifexor]	0.971
